In ChEMBL document CHEMBL2218924, “A broad activity screen in support of a chemogenomic map for kinase signalling research and drug discovery” (Biochem J, 2013):

Columns and labels:
[1] = target: T1, Serine/threonine-protein kinase TAO2 (Homo sapiens) (UniProt Q9UL54); conditions: at 1 µM
T1 sequence (whole entry): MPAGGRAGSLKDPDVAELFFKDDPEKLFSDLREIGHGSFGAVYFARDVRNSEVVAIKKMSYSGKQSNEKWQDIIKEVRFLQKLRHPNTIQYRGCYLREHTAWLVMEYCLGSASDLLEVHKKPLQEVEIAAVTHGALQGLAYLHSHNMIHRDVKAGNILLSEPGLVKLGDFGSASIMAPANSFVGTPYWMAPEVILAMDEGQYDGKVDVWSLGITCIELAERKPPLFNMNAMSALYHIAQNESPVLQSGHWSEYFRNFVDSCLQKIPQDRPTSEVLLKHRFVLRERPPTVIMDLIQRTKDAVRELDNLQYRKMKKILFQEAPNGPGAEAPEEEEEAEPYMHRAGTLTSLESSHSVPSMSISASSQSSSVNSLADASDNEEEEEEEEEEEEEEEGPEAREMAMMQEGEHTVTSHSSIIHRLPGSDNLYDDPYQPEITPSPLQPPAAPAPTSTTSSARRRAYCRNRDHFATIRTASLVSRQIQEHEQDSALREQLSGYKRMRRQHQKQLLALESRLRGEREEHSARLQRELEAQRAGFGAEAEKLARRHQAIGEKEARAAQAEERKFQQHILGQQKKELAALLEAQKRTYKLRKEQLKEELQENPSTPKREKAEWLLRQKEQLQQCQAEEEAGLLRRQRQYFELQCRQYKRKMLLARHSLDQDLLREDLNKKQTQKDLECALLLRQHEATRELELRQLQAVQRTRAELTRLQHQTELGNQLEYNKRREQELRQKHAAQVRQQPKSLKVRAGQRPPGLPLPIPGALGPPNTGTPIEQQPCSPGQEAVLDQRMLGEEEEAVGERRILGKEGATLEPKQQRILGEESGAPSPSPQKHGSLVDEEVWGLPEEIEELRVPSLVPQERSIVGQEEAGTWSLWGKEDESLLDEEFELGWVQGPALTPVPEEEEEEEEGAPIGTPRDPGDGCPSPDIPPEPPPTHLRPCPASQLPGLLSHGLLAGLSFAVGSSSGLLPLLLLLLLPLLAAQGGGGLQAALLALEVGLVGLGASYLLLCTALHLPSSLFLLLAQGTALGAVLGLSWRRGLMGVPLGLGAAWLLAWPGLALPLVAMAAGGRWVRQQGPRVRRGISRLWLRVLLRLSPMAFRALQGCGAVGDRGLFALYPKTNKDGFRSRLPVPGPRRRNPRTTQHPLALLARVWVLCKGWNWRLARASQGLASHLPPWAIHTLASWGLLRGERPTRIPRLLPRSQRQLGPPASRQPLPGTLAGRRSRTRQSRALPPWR

[2] = target: T1, Serine/threonine-protein kinase TAO2 (Homo sapiens); conditions: at 10 µM
[3] = target: T2, Serine/threonine-protein kinase TAO3 (Homo sapiens) (UniProt Q9H2K8); conditions: at 1 µM
T2 sequence (whole entry): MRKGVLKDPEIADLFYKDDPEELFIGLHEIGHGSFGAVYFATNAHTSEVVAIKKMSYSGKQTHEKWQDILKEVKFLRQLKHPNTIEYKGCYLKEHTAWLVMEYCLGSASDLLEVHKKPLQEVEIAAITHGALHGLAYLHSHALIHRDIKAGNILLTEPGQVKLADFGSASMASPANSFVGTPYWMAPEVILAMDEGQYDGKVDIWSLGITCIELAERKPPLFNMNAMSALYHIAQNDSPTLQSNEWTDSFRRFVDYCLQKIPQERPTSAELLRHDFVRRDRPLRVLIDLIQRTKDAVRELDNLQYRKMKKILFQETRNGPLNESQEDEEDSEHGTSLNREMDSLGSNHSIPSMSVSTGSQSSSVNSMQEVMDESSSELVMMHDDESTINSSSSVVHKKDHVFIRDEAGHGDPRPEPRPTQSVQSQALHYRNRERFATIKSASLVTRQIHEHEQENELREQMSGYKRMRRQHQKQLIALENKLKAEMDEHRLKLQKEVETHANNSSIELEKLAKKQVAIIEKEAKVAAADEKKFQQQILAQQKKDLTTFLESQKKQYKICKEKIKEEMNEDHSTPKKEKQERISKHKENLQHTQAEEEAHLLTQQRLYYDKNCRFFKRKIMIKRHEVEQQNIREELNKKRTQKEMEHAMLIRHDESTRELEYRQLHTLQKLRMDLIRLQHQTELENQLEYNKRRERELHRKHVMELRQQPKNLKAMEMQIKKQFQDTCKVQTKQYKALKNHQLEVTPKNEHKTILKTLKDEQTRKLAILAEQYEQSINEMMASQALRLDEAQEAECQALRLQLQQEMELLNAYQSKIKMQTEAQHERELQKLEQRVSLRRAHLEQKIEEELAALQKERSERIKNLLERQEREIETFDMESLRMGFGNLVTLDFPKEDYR

[4] = target: T2, Serine/threonine-protein kinase TAO3 (Homo sapiens); conditions: at 10 µM
[5] = target: T3, Serine/threonine-protein kinase TBK1 (Homo sapiens) (UniProt Q9UHD2); conditions: at 1 µM
T3 sequence (whole entry): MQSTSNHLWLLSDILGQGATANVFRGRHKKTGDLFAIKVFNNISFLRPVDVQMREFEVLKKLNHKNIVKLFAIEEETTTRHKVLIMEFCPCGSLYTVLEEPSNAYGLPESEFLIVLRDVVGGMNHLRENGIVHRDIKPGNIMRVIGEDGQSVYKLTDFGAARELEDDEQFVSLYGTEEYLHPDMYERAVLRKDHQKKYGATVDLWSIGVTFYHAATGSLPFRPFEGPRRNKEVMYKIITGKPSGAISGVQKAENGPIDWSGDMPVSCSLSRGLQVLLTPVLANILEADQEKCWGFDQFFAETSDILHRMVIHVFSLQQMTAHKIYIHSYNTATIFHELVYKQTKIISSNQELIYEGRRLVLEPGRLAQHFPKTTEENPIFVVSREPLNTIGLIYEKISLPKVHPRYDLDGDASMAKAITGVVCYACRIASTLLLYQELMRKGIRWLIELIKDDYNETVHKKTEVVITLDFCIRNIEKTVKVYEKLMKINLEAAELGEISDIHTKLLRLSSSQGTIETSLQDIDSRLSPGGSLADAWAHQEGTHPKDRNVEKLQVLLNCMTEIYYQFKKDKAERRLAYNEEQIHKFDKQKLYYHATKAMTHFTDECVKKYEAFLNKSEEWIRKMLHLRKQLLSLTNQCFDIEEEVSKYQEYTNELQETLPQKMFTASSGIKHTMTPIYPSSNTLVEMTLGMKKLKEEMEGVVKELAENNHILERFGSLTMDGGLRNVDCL

[6] = target: T3, Serine/threonine-protein kinase TBK1 (Homo sapiens); conditions: at 10 µM
[7] = target: T4, TGF-beta receptor type-1 (Homo sapiens) (UniProt P36897); conditions: at 1 µM
T4 sequence (whole entry): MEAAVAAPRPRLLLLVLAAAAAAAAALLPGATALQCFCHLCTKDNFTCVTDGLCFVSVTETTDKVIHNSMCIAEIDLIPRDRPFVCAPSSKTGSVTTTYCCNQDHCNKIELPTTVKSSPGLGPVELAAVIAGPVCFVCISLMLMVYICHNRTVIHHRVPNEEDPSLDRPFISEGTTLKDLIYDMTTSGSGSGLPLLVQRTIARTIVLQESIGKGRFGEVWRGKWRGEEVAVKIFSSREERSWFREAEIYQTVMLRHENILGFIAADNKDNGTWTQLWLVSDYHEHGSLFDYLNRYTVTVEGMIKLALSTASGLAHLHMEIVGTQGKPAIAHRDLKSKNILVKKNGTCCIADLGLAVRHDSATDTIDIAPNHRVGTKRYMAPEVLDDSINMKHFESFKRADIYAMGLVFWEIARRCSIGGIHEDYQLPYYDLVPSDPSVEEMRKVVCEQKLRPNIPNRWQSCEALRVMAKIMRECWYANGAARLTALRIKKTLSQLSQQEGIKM

[8] = target: T4, TGF-beta receptor type-1 (Homo sapiens); conditions: at 10 µM
[9] = target: Insulin-like growth factor 1 receptor (Homo sapiens) (UniProt P08069); conditions: at 1 µM
Sequence of Insulin-like growth factor 1 receptor (Homo sapiens) (P08069 31-736 limits assumed): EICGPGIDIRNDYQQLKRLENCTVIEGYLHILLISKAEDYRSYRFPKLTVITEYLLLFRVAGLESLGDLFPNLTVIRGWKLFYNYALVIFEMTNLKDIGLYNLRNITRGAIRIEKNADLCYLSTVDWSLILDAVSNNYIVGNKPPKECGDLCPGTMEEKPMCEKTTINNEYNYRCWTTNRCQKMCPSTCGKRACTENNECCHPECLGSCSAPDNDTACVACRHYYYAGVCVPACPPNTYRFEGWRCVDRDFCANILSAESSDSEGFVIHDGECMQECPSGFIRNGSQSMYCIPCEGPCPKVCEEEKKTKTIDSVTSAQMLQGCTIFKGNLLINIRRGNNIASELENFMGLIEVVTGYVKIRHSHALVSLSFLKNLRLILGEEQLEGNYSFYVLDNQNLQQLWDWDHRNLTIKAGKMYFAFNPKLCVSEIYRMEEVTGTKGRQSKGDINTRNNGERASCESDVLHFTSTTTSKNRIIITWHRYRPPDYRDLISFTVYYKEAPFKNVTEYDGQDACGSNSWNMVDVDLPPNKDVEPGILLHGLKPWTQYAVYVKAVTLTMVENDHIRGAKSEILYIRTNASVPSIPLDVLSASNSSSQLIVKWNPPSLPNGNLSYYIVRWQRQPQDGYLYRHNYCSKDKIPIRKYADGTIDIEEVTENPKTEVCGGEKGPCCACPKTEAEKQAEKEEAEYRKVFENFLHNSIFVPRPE
Sequence of Insulin-like growth factor 1 receptor (Homo sapiens) (P08069 741-1367 limits assumed): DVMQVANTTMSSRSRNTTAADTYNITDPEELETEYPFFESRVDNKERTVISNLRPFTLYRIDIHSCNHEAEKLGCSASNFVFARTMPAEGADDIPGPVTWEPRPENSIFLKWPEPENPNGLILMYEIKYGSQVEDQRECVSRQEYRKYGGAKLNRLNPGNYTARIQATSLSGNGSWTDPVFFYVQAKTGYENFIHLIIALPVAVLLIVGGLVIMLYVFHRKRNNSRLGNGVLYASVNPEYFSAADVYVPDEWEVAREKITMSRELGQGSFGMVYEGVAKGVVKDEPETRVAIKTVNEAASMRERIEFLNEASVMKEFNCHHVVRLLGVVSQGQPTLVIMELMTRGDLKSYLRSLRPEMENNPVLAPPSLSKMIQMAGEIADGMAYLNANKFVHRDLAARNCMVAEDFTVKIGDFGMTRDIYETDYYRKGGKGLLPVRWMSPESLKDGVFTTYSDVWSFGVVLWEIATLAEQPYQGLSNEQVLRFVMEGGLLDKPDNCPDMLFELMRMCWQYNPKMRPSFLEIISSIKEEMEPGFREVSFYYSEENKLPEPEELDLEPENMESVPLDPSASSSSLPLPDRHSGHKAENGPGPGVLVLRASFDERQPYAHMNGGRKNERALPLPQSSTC

[10] = target: Insulin-like growth factor 1 receptor (Homo sapiens) (UniProt P08069); conditions: at 10 µM
[11] = target: T5, Inhibitor of nuclear factor kappa-B kinase subunit alpha (Homo sapiens) (UniProt O15111); conditions: at 1 µM
T5 sequence (whole entry): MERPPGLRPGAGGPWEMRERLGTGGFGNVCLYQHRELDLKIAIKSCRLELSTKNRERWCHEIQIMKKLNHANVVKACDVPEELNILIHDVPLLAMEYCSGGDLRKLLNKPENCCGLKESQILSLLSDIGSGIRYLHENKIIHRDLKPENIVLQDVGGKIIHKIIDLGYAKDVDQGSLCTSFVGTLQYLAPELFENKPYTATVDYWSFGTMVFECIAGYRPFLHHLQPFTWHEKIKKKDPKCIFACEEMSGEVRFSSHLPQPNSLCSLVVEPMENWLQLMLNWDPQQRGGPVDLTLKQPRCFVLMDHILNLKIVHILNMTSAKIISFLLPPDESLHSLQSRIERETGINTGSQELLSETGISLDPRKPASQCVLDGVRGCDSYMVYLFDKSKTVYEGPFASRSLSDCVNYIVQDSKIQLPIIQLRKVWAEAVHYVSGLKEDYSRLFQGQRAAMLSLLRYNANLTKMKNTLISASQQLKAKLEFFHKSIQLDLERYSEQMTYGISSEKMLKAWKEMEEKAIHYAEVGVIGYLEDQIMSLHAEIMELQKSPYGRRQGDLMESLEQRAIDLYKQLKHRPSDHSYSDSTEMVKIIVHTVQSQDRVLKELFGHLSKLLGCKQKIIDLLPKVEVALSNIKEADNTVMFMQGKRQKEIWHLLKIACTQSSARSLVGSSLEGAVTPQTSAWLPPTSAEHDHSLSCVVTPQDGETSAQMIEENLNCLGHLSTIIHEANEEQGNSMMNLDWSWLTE

[12] = target: T5, Inhibitor of nuclear factor kappa-B kinase subunit alpha (Homo sapiens); conditions: at 10 µM
[13] = target: T6, Inhibitor of nuclear factor kappa-B kinase subunit beta (Homo sapiens) (UniProt O14920); conditions: at 1 µM
T6 sequence (whole entry): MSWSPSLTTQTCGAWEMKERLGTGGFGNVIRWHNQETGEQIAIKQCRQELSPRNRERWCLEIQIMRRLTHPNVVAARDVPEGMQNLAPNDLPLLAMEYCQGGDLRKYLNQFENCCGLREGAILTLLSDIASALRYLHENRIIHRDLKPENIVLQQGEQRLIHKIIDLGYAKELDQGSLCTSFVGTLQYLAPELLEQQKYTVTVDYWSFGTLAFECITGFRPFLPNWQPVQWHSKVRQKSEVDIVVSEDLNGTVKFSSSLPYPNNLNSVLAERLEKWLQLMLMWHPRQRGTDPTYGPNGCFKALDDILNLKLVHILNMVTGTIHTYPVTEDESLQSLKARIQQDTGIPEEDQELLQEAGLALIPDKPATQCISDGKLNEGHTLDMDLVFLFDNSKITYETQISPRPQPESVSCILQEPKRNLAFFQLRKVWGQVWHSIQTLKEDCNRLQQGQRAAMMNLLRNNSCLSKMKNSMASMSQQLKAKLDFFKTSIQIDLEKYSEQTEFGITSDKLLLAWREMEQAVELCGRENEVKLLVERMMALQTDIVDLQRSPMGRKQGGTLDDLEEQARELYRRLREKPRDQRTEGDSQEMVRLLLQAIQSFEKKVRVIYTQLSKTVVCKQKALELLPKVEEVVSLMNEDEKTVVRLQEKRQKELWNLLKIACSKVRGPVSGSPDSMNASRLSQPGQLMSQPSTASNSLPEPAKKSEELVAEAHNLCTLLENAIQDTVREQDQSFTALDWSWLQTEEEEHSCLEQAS

[14] = target: T6, Inhibitor of nuclear factor kappa-B kinase subunit beta (Homo sapiens); conditions: at 10 µM
[15] = target: Insulin receptor (Homo sapiens) (UniProt P06213); conditions: at 1 µM
Sequence of Insulin receptor (Homo sapiens) (P06213 28-758 limits assumed): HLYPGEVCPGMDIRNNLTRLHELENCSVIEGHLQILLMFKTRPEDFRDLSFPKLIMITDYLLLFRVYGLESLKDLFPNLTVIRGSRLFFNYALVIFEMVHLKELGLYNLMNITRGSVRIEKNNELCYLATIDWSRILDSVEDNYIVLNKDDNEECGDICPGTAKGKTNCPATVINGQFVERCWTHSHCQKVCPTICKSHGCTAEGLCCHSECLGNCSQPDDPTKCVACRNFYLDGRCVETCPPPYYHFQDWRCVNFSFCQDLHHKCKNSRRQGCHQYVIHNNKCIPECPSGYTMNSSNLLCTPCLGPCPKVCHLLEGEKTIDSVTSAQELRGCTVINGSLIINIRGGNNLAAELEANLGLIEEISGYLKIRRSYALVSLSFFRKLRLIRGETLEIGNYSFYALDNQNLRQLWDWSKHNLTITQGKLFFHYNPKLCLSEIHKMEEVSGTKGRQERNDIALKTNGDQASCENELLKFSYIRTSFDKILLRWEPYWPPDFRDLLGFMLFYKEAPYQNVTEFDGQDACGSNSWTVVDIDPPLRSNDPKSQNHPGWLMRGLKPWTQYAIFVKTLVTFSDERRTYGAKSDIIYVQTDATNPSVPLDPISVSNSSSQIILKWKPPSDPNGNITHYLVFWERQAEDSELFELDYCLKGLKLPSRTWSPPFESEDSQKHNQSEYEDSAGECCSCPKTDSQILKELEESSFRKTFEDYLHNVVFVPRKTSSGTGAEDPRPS
Sequence of Insulin receptor (Homo sapiens) (P06213 763-1382 limits assumed): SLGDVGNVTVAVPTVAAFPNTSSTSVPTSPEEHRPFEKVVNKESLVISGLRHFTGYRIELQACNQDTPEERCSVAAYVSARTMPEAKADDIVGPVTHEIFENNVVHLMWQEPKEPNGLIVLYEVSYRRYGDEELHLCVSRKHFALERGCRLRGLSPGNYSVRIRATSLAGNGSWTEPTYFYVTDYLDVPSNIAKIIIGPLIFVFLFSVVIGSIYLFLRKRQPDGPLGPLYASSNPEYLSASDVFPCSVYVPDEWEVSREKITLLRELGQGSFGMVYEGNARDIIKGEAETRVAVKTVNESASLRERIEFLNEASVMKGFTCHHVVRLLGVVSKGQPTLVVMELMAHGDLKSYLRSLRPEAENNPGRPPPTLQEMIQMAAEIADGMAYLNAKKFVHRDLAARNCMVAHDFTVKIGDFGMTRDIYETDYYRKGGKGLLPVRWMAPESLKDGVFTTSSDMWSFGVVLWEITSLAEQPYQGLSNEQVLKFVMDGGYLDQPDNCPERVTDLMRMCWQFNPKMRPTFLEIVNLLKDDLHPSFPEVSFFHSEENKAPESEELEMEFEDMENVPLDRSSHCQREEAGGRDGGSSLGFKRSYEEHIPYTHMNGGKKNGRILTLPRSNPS

[16] = target: Insulin receptor (Homo sapiens) (UniProt P06213); conditions: at 10 µM
[17] = target: Insulin receptor (Homo sapiens) (UniProt P06213); conditions: at 1 µM; remark: listed apart in the source
[18] = target: Insulin receptor (Homo sapiens) (UniProt P06213); conditions: at 10 µM; remark: listed apart in the source
[19] = target: Interleukin-1 receptor-associated kinase 1 (Homo sapiens) (UniProt P51617); conditions: at 1 µM
Sequence of Interleukin-1 receptor-associated kinase 1 (Homo sapiens) (P51617 whole entry, looked up): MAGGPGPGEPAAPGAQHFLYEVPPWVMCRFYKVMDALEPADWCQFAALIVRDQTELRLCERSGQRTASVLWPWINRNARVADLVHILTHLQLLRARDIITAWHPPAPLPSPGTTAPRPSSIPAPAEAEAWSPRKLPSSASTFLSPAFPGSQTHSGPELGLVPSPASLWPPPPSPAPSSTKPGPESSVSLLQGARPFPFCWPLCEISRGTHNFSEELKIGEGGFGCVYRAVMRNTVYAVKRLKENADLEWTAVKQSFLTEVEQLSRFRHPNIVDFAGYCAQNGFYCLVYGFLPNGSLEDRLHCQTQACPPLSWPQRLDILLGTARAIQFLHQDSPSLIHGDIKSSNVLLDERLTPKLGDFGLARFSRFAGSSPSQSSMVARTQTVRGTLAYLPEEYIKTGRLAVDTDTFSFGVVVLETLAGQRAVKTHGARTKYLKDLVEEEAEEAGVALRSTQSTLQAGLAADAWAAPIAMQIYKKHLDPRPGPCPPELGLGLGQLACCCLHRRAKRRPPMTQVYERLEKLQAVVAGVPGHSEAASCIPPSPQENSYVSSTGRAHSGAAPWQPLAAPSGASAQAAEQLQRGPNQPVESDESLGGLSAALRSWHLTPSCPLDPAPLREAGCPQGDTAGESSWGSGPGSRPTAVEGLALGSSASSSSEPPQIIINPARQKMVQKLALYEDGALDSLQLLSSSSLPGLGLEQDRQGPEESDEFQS

[20] = target: Interleukin-1 receptor-associated kinase 1 (Homo sapiens) (UniProt P51617); conditions: at 10 µM

| SMILES | residual activity [1] | residual activity [2] | residual activity [3] | residual activity [4] | residual activity [5] | residual activity [6] | residual activity [7] | residual activity [8] | residual activity [9] | residual activity [10] | residual activity [11] | residual activity [12] | residual activity [13] | residual activity [14] | residual activity [15] | residual activity [16] | residual activity [17] | residual activity [18] | residual activity [19] | residual activity [20] |
| --- | --- | --- | --- | --- | --- | --- | --- | --- | --- | --- | --- | --- | --- | --- | --- | --- | --- | --- | --- | --- |
| O=c1[nH]c2ccccc2n1C1CCN(Cc2ccc(-c3nc4cc5[nH]cnc5cc4nc3-c3ccccc3)cc2)CC1 | 101% | 56% | 93% | 66% | 82% | 68% | 91% | 87% | 98% | 80% | 118% | 109% | 101% | 102% | 119% | 75% | 103% | 98% | 103% | 88% |
| O=C1NC(=O)c2c1c1c3ccccc3n3c1c1c2c2ccccc2n1C1CCC3O1 | – | – | 96% | 94% | 54% | 62% | – | – | – | – | 93% | 73% | – | – | 94% | 79% | 100% | 88% | – | – |
| COc1cc2ncnc(Nc3ccc(OCc4ccccc4)cc3)c2cc1OC | 104% | 90% | 107% | 93% | 92% | 71% | 102% | 100% | 108% | 104% | 105% | 99% | 117% | 103% | 115% | 98% | 102% | 104% | 81% | 102% |
| CC(C)(C)c1cc(C=C(C#N)C#N)cc(Br)c1O | 113% | 103% | 101% | 97% | 103% | – | 97% | 97% | 105% | 104% | 101% | 99% | 98% | 99% | 122% | 108% | 109% | 105% | 117% | 107% |
| COc1ccc2c(c1)/C(=C/c1cnc[nH]1)C(=O)N2 | 72% | 14% | 59% | 12% | – | – | – | – | – | – | 74% | 23% | – | 59% | – | – | – | – | – | 37% |
